# Results from ChEMBL document CHEMBL4513216, “Probing the Open Global Health Chemical Diversity Library for Multistage-Active Starting Points for Next-Generation Antimalarials” (ACS Infect Dis, 2020).
# Out of some 69,000 compounds screened, about 8,600 (12%) showed an effect of 50% or more. Many of the other results were omitted from the sample, so strong results are more common in it than they were.
# Test system: Plasmodium berghei
# Test: Screen against P. berghei liver stage (PbLuc), transformed with Luciferase, at 10uM
# Format: functional, HepG2
# Details: tested at 10 uM
row,SMILES,INHIBITION [%]
1,Cn1cccc1C(=O)N1CCC2(CC1)CN(c1cncnc1)C(=O)CO2,11.4
2,CS(=O)(=O)NCc1cncc2c1CCN(C(=O)N1CCCC1)C2,37.2
3,CN1CCN(C(=O)c2cc3c(s2)CCN3C(=O)C2CC2)CC1,-29.8
4,CCc1nc(CN2CCCN(C(=O)Cc3cccs3)CC2)cs1,55.1
5,CCCC(=O)N1CCC(Nc2nc(O)cc(-c3ccsc3)n2)CC1,10.7
6,CC(=O)Nc1ccc(SCC(O)COCc2ccccc2)cc1 (stereo not drawn),16.6
7,Cc1nc(CN2CCCC(NCc3ccc(C(N)=O)cc3)C2)no1 (stereo not drawn),11.2
8,CCOCCCNC(=O)c1nnn(Cc2ccccc2)c1OC,13.5
9,Cc1ccc(O)c(C(=O)N2CCC3(CCCNC3)C2)c1 (stereo not drawn),42.1
10,Cc1ccc(NC(=O)c2coc(C)n2)c(C)c1,62.3
11,CC(C)n1ccnc1C1CCCN(c2ccnc3ccccc23)C1 (stereo not drawn),71.3
12,CS(=O)(=O)NC1CCc2c(ccc(=O)n2CC2CC2)C1 (stereo not drawn),31.3
13,COCCN1CCC(NC(=O)C(C)C)CC1,-34.4
14,CN(C)CCOCC1CN(C(=O)c2cccn2C)Cc2ccnn2C1 (stereo not drawn),-7.59
15,Cc1ncsc1CN(C)C(=O)CC1CCOc2ccccc21 (stereo not drawn),-1.35
16,Cc1nn(C)c(C)c1CC(=O)NCc1ccnc(N2CCOCC2)c1,-34
17,CN(C)C(=O)c1cn[nH]c1C1CCCN1Cc1cncn1C (stereo not drawn),-11.3
18,CC(NC(=O)c1ccc(=O)n(C)c1)c1ccc(OCC2CC2)c(F)c1 (stereo not drawn),40.97
19,Cc1cc(N2CCCC2c2cnccn2)ncn1 (stereo not drawn),11.4
20,CN(C)c1ccc(C(=O)Nc2ccn(CCc3ccncc3)n2)cn1,-17.7
21,O=C(C(CNCc1cccs1)c1ccccc1)N1CCOCC1 (stereo not drawn),5.85
22,CC(=O)Nc1nc2c(s1)CN(CC(=O)Nc1ccc(C)c(Cl)c1)CC2,24.2
23,O=S(=O)(Cc1ccccc1Cl)CC(O)CO (stereo not drawn),27
24,CCOC(=O)CSc1nnc([C@@H](N)CC(C)C)o1,12.3
25,Cc1ccc2nc(C(=O)N3C[C@@H](C(=O)O)[C@H](c4cccnc4)C3)cn2c1,-10.1
26,CC(=O)N1CCO[C@@H]2CN(S(=O)(=O)c3ccc(F)cc3)CC[C@@H]2C1,45.4
27,Cn1cc(CN2CCCN(C(=O)c3cc[nH]n3)CC2)cn1,23.2

row,SMILES,INHIBITION [%]
1,O=C(NCCNC(=O)C1CCN(c2ncccn2)CC1)c1ccoc1,15.1
2,Cc1ccc(C(CNC(=O)Nc2cn[nH]c2)N2CCOCC2)o1 (stereo not drawn),-45.6
3,Cc1cc(C2CCCN(CCc3ccc4c(c3)CCO4)C2)n[nH]1 (stereo not drawn),90.2
4,Cc1noc(C)c1CN1C(=O)[C@@H]2CC[C@H]1CN(C(=O)c1cscn1)C2,45
5,Cc1n[nH]c(=O)c(C(=O)N2CCN(CCc3cccs3)CC2)c1C,-36.1
6,CNC(=O)C(NC(=O)c1ccn(C)c(=O)c1)c1ccccc1 (stereo not drawn),-25.9
7,CC(C)c1cc(NCC2(N(C)C)CCCC2)ncn1,49.9
8,CC[C@@H](C)[C@H](NC(=O)NC1CCS(=O)(=O)C1)C(=O)NCc1ccncc1 (stereo partly drawn),-41.2
9,OCC(O)CSCc1cc(Cl)ccc1Cl (stereo not drawn),5.41
10,Cc1cccc(CN2CCN3C[C@H](Oc4cncnc4)C[C@H]3C2)n1,37.6
11,Cc1cc(C)c2cc(CNCc3ccc(C)o3)c3nn(C)c(=O)n3c2c1,54.5
12,COc1cccc(N2CC3(CCN(Cc4nccn4C)C3)CC2=O)c1 (stereo not drawn),40.4
13,CCCN1CCN(Cc2cccc(OC)c2)[C@H]2CS(=O)(=O)C[C@H]21,53.2
14,CCc1nc(NCCCn2cccn2)c2c(n1)c(C)nn2CC,64
15,CCn1nnc2c1C(COC)CN(Cc1cccs1)C2 (stereo not drawn),-0.113
16,CC(NCc1ccc(OCC(N)=O)cc1)c1ccc(Cl)cc1 (stereo not drawn),43.3
17,CCc1ncc(C(=O)N(CCOC)Cc2ccccc2F)cn1,41.5
18,O=C(Cn1ccnc1)N1CC[C@H](Oc2cccc(F)c2)[C@@H](O)CC1,13.85
19,Cc1noc(C)c1CN1CCOC2(CCCN(c3ncccn3)C2)C1 (stereo not drawn),-21.1
20,Cc1c(C)n(CC(O)CN2CCN(CCO)CC2)c2c(Cl)cccc12 (stereo not drawn),28.6
21,Cc1nn(C)cc1CN(C)C(=O)c1ccccn1,8.7
22,CCOC(=O)C1CC2(CCOCC2)N2CCC(=O)N12 (stereo not drawn),20.7
23,O=C(Nc1ccccc1)C1=NOC2(CCCNC2)C1 (stereo not drawn),-4.02
24,CCc1cc(CN(Cc2cccnc2)C2CN3CCC2CC3)on1 (stereo not drawn),28.5
25,CN(C)C(=O)[C@@H]1CC[C@@H]2[C@@H](CCN2Cc2nccs2)O1,-22.1
26,CCN(CC)CCNc1ncc(-c2cc(C)no2)c(-c2ccoc2C)n1,33.5
